In all, about 280,000 compounds went through this assay and about 50 (0.02%) were called active. No stated cut-off is given here; in the data, active means activation above about 50% (passing the limit was not always enough); inactive means the rest. Many of the other results were omitted from the sample, so actives are more common in it than they were. Results with a measured potency or affinity are listed apart.

This note sets out measurements from PubChem BioAssay AID1777 (Sanford-Burnham Center for Chemical Genomics, 2009).

The target of this assay is Kappa-type opioid receptor (Homo sapiens) (UniProt P41145). The assay is described as follows: kappa opioid receptor activators – cell-based, luminescence, uHTS, primary screen (AID 1777). To be noted: KOR beta-arrestin recruitment, at 10 µM, active compounds read high.
Kappa-type opioid receptor (Homo sapiens), sequence (P41145 whole entry, looked up): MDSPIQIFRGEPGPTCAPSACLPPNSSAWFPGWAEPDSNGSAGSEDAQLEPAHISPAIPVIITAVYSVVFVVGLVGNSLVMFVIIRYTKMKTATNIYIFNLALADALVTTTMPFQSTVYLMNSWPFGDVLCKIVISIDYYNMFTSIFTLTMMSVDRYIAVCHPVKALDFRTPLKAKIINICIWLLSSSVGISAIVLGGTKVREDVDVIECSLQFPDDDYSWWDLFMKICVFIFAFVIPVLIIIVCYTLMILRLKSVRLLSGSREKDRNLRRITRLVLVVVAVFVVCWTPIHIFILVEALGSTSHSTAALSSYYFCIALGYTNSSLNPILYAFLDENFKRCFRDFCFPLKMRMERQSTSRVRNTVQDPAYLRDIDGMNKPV
For `CCN(CC)S(=O)(=O)c1ccc(-c2nnc(SCC(=O)c3ccc(OC)cc3)o2)cc1`, the activation is 3.1% (inactive). In the case of `Nc1ccc(C2(c3ccc(N)cc3)C(=O)Nc3ccccc32)cc1` it was 0.1% (inactive); in that of `O=C(NCC1CCCO1)C1CCCN(S(=O)(=O)c2ccc(Br)cc2)C1` (stereo not given), 0.4% (inactive).

As for `CCOC(=O)c1ccccc1N/C=C1\CCCC1=O`, the activation is 0.9% (inactive). `CS(=O)(=O)c1ccc(NCC2CCCO2)c([N+](=O)[O-])c1` (stereo not given): the activation was -3.6% (inactive). The value for `CCC(C)(C(=O)NC1CCCC1)N(Cc1ccco1)C(=O)c1ccc2c(c1)OCO2` (stereo not given) was 10.3% (inactive); that for `COc1cc(OC)cc(C(=O)NCC(=O)N2CCCCC2)c1` was -0.7% (inactive).

Regarding `Cc1cc(C)n(CCNC(=O)c2cc(COc3ccc4ncccc4c3)on2)n1`, the activation was 0.2% (inactive). In the case of `Cc1ccc(S(=O)(=O)Nc2ccccc2C(=O)Nc2nc(-c3ccc(F)cc3)cs2)cc1` it was 13% (inactive); in that of `CCn1c(=O)c(-c2ccccc2)c(O)c2ccccc21`, 1.3% (inactive); in that of `CN(C)CC(C)(C)CNC(=O)C1CCN(CCCc2ccccc2)CC1`, -5.3% (inactive). The value for `CCOc1ccc(-n2nnc3c(=O)n(CC(=O)c4ccccc4)cnc32)cc1` was 52.9% (active).

As to `O=C(NCc1ccccc1)c1ccc(N2C(=O)C3CCCCC3C2=O)cc1` (stereo not given), the activation is -2.4% (inactive).

Consider `COc1ccccc1CN(Cc1cc2cc(C)ccc2[nH]c1=O)Cc1nnnn1Cc1ccco1`, for which the activation is -3.4% (inactive). The value for `OCCNCc1ccc(OCc2ccc(Cl)cc2Cl)cc1` was -6.2% (inactive).

Regarding `CCc1ccccc1OCC(=O)N(CC)CC(=O)NCc1ccc(F)cc1`, the activation was -3% (inactive). In the case of `Cc1cc(=O)cc(C)n1-c1ccc(Cl)cc1` it was 1.5% (inactive); in that of `COc1ccc(S(=O)(=O)N2CCCC(C(=O)NC3CCCC3)C2)cc1OC` (stereo not given), -2.8% (inactive).

As to `CN(c1ccccc1C(=O)Nc1ccc(CC#N)cc1)S(=O)(=O)c1ccccc1`, the activation is 2.4% (inactive). In the case of `CN(C)S(=O)(=O)c1ccc(NC(=O)N2CCN(c3ccccc3)CC2)cc1` it was 22.3% (inactive); in that of `COc1ccc(C(=O)CSc2nnc(-c3ccc(C)cc3)o2)cc1`, -0.9% (inactive). In the case of `O=C(c1ccc2c3n(nc2c1)-c1ccccc1CO3)N1CCOCC1` it was 0.7% (inactive); in that of `COC(=O)CN1C(=O)[C@H]2[C@@H](c3ccc(C)o3)N3C(=O)CN(CCO)C(=O)[C@@]3(Cc3ccccc3)[C@H]2C1=O`, 5.5% (inactive).

In the case of `O=C(CSc1nc2ccc([N+](=O)[O-])cc2s1)c1ccc2ccccc2c1`, the activation is 57.8% (active). Regarding `COc1ccc(N2CCN(S(=O)(=O)CCNC(=O)COc3ccccc3OC)CC2)cc1`, the activation is -4.1% (inactive). In the case of `O=C(Cc1ccccc1)c1c[nH]c(C(=O)NCCCn2ccnc2)c1` it was 1.2% (inactive); in that of `Cc1ccc(N2CC(C(=O)N3CCCCCC3)CC2=O)cc1` (stereo not given), 1.5% (inactive). The value for `CCN(C(=O)COC(=O)C1CCN(S(=O)(=O)c2c(Cl)cccc2Cl)CC1)C1CCCCC1` was -3.1% (inactive); that for `O=C(Nc1nc(-c2ccccc2)cs1)c1ccccc1NS(=O)(=O)c1ccc(F)cc1` was 111% (active). The value for `O=C(c1cnccn1)N(Cc1ccco1)C1(C(=O)NC2CCCC2)CCCCC1` was -9% (inactive); that for `CCCOC(=O)NC1C(NC(=O)OCCC)N(C)C(=O)N1C` (stereo not given) was -2.1% (inactive). Take `Cc1cccc2cc(CN(Cc3cccs3)C(c3nnnn3C3CCCC3)C(C)C)c(=O)[nH]c12` (stereo not given): the activation was 66% (active). In the case of `COc1ccc(C[C@H]2CN3C(=NC[C@H]3C)N2CCNC(=O)c2ccc(C)c(Br)c2)cc1` it was 12.5% (inactive); in that of `Cc1ccc2cc(CN(Cc3ccc4c(c3)OCO4)Cc3nnnn3Cc3ccco3)c(=O)[nH]c2c1`, 26.7% (inactive); in that of `COc1ccc(OC)c(NC(=O)c2ccc(CSc3ncccn3)cc2)c1`, -7.7% (inactive). The value for `O=C(c1ccccc1Cl)N(Cc1ccc(Br)cc1)N1C(=O)CCCC1=O` was -1% (inactive); that for `CCCN(Cc1cc2ccc(C)cc2[nH]c1=O)C(=O)c1ccccn1` was 46.4% (inactive). In the case of `Cc1ccc(O)c(N=Nc2ccc(S(=O)(=O)N3CCCC3)cc2)c1` it was -0.2% (inactive); in that of `Cc1ccc2c(CC(=O)NCC3COc4ccccc4O3)coc2c1` (stereo not given), -4.2% (inactive); in that of `CCOC(=O)Cn1cnc2c(nnn2-c2ccccc2)c1=O`, -1% (inactive).

On to `O=C(NCc1cnc2ccccn12)C1CCC(=O)N(Cc2ccccc2F)C1` (stereo not given), for which the activation was -0.5% (inactive). In the case of `Cn1c(=O)oc2cc(S(=O)(=O)N3CCN(c4ccc(F)cc4)CC3)ccc21` it was -1.1% (inactive). In the case of `CCn1c(=O)c(-c2cc(=O)[nH][nH]2)c(O)c2ccccc21` it was 2.3% (inactive); in that of `CCC(C)(C(=O)NC1CCCCC1)N(C)C(=O)c1ccccn1` (stereo not given), 1.2% (inactive). In the case of `CCn1c(=O)c(C2=NS(=O)(=O)c3ccccc3N2)c(O)c2ccccc21` it was 54.2% (active); in that of `O=C(Cc1ccc([N+](=O)[O-])cc1)N/N=C/c1ccccc1F`, -4.4% (inactive).

For `N#C/C(=C\c1ccc(-c2ccccc2Cl)o1)C(=O)Nc1nc2ccccc2s1`, the activation was -1.8% (inactive). The value for `NC(=O)CSc1nnc(-c2ccccn2)n1Cc1ccco1` was 2.2% (inactive); that for `CC(=O)c1sc(N/N=C\c2ccc(Br)cc2)nc1C` was 3.5% (inactive); that for `Cc1cccc(C)c1NC(=O)C1(N(Cc2ccco2)C(=O)Cn2nnnc2N)CCCCC1` was -0.3% (inactive). Consider `COc1ccc([N+](=O)[O-])cc1NC(=O)COC(=O)c1ccccc1C(=O)c1ccccc1`, for which the activation was -5.5% (inactive). The value for `CC(Sc1nnc(COc2ccccc2)n1Cc1ccccc1)C(=O)O` (stereo not given) was 1.6% (inactive); that for `CCC(C)(C)N=C(NC#N)Nc1cccnc1` was 87.5% (active); that for `C(=C\c1ccccc1)/CSc1nnc(-c2ccccc2)n1Cc1ccco1` was 3.8% (inactive). In the case of `Cc1c(Cl)cccc1N1C(=O)C2ON(c3ccccc3)C(c3cccnc3)C2C1=O` (stereo not given) it was 0.9% (inactive). In the case of `CCOc1ccccc1NC(=O)CN(C)S(=O)(=O)c1ccc2[nH]c(=O)oc2c1` it was -1.5% (inactive); in that of `CCC(=O)Nc1c2c(nn1-c1cccc(Cl)c1)CS(=O)(=O)C2`, -8.6% (inactive); in that of `O=C(Cc1cccs1)N(Cc1cccs1)C1(C(=O)NC2CCCCC2)CCCCC1`, -1.5% (inactive).

As for `O=C(NCC1CCCO1)C1CC(=O)N(c2cccc(Cl)c2)C1` (stereo not given), the activation is 5.7% (inactive). The value for `CCc1ccccc1NC(=O)c1cccc(N2C(=O)C3C4CCC(C4)C3C2=O)c1` (stereo not given) was 3.3% (inactive); that for `CCCNC(=O)NC(=O)CSc1nnc(-c2ccncc2)n1CC` was -1.1% (inactive); that for `Oc1cccc(C(O)CNCc2ccc(OCc3ccc(Cl)cc3Cl)cc2)c1` (stereo not given) was 103% (active). Regarding `CC[C@@H](C(=O)[C@@H](C)[C@@H](O)[C@H](C)CCc1ccc(C)c(O)c1C(=O)O)[C@H]1O[C@](CC)([C@H]2CC[C@](O)(CC)[C@H](C)O2)C[C@@H]1C`, the activation is 83.4% (active).

As for `Cc1nc(C)c(NC(=O)OC(C)C)cc1NC(=O)OC(C)C`, the activation is -4.7% (inactive).

With `CCC(C)(C(=O)NC1CCCC1)N(Cc1cccs1)C(=O)Cc1cccs1` (stereo not given), the activation is -0.9% (inactive). The value for `CCOC(=O)CSc1nnc2n(Cc3ccccc3)c(=O)c3c4c(sc3n12)CCC4` was -9.3% (inactive). In the case of `Clc1ccccc1CSc1nnc(-c2ccccn2)n1Cc1ccco1` it was 31.6% (inactive); in that of `Cn1c(=O)c2c(nc(Oc3ccc4c(c3)OCO4)n2Cc2ccc(Cl)cc2)n(C)c1=O`, 62.7% (inactive).

Take `CCC(C)(C(=O)NC1CCCC1)N(C)C(=O)c1ccccn1` (stereo not given): the activation is -0.7% (inactive).

With `Cc1ccc(C(C)NC(=O)c2cc(C)oc2C)cc1` (stereo not given), the activation was 8.6% (inactive). In the case of `O=C(CSc1nc2ccc([N+](=O)[O-])cc2[nH]1)c1ccc2ccccc2c1` it was -0.1% (inactive); in that of `COC(=O)CSc1nnc(-c2ccccn2)n1Cc1ccco1`, -0.5% (inactive); in that of `CN=C1SC(CC(=O)Nc2ccccc2F)C(=O)N1/N=C/c1ccc(O)c(OC)c1` (stereo not given), 14.6% (inactive). Turning to `CC(C)N1CCc2c(sc(NC(=O)c3ccc4ccccc4c3)c2C(N)=O)C1`, the activation was -0.3% (inactive). The value for `COC(=O)C1=CN(CC2CCCO2)C=C(C(=O)OC)C1c1ccsc1` (stereo not given) was -4.3% (inactive); that for `COc1ccc(C)cc1NC(=O)CSc1nnc(-c2ccccn2)n1Cc1ccco1` was 1.2% (inactive). In the case of `CN(C)/C=C/C(=O)c1cccc(C(F)(F)F)c1` it was 2.5% (inactive); in that of `O=C(c1ccc(Cl)cc1)N(Cc1ccccc1F)N1C(=O)CCCC1=O`, -0.9% (inactive). For the molecule `O=C(c1ccc(=O)[nH]c1)N(Cc1ccco1)C1(C(=O)NC2CCCCC2)CCCCC1`, the activation is -2.7% (inactive). In the case of `CNC(=O)/C(C#N)=C/c1ccc(-c2nc3ccccc3s2)o1`, the activation is 169% (active). In the case of `Cn1c(=O)c(=O)n(C)c2cc(S(=O)(=O)N3CCCC3C(=O)NCc3cccs3)ccc21` (stereo not given) it was 1% (inactive); in that of `CC(=O)NCC(=O)N(Cc1ccco1)C1(C(=O)NC2CCCCC2)CCCCC1`, 3.8% (inactive). In the case of `Cc1cc(C)c2cc(CN(Cc3ccc4c(c3)OCO4)Cc3nnnn3Cc3ccco3)c(=O)[nH]c2c1` it was 83.5% (active); in that of `Cc1cc(N/C(=N/S(=O)(=O)c2cc(F)ccc2F)c2ccccc2)n(-c2ccccc2)n1`, -1.3% (inactive); in that of `CC(Nc1cccnc1)=C(C#N)C#N`, -7.7% (inactive).

For `O=C(c1ccc(=O)[nH]c1)N(Cc1cccs1)C1(C(=O)NC2CCCC2)CCCCC1`, the activation is 5.3% (inactive). The value for `CCOc1ccccc1NC=C1C(=O)OC(C)(C)OC1=O` was 4.4% (inactive); that for `OCCCCNCc1ccc(OCc2ccc(Cl)cc2Cl)cc1` was 3.1% (inactive); that for `Cn1c2ccccc2c(=O)c2ccc(C#CC3(N)CCCCC3)cc21` was -3.1% (inactive). In the case of `C=CCn1c(-c2cccs2)nc2nc3ccccc3nc21` it was -4.6% (inactive).
